# Test results reported in PubChem BioAssay AID651847 (Broad Institute, 2012).
# Inconclusive results are not listed. A number with no mark means an inactive call. The rule behind the calls is not given here.
# Experiment: dose response, V. cholerae BH1651, dry powder (AID 651847)
# Details: V. cholerae BH1651 luxOD47E, luciferase light induction, 6 h; at 80 µM (top of the series) unless noted
row,SMILES,activation (light induction)
1,CCCCn1nnnc1NCc1ccc(N2CCCC2)cc1,-25%
2,CCn1nnnc1NCc1ccc(N2CCCC2)cc1,-12.5%
3,CC(C)NC(=O)Cc1ccc(-c2ccccc2)cc1,25%
4,CCn1nnc(CCc2ccc(N3CCCC3)cc2)n1,-25%
5,CCn1nnnc1NCc1ccc(N2CCCCC2)cc1,0% [at 28.5 µM]
6,O=C(Cc1cccc(OC(F)(F)F)c1)NC1CCCC1,0%
7,CCn1nccc1/N=C/c1ccc(N2CCCC2)cc1,0%
8,Cc1ccccc1CC(=O)NC1CCCC1,12.5%
9,O=C(Cc1ccccc1C(F)(F)F)NC1CCCC1,0%
10,CCn1nnnc1NCc1ccccc1N1CCCC1,0%
11,CCc1ccccc1NCc1ccc(N2CCCC2)cc1,-16.7%
12,c1ccc(-n2nnnc2NCc2ccc(N3CCCC3)cc2)cc1,37.5%
13,CCCn1nnnc1NCc1ccccc1Cl,25%
14,c1ccc(Cn2nnnc2NCc2ccc(N3CCCC3)cc2)cc1,0%
15,CCC(C)NC(=O)Cc1ccc(-c2ccccc2)cc1 (stereo unspecified),0%
16,CCn1nnnc1NCc1cccc(OC)c1,-25%
17,CCn1nnnc1NCc1cccc(N2CCCC2)c1,-33.3%
18,COc1ccc(CC(=O)NC2CCCC2)cc1,12.5%
19,CCn1nnnc1CCc1ccc(N2CCCC2)cc1,-12.5%
20,CCn1nnc(NCc2ccc(C)cc2)n1,16.7%
21,CCC(CC)NC(=O)Cc1ccc(-c2ccccc2)cc1,-16.7%
